Test results: PubChem BioAssay AID2289 (National Center for Advancing Translational Sciences (NCATS), 2010)
The campaign covered roughly 340,000 compounds. About 3,300 (0.97%) were called active. Another 9% or so got no clear call; they are omitted. Calls follow the shape of the dose curve; as a rule, active = well fitted inhibition curve with a large enough effect; inconclusive = small, poorly fitted or top-dose-only effect, or effect the other way; inactive = flat fitted curve, though single readings scatter. The list shows a part of the results.

Test: qHTS Assay for Modulators of miRNAs and/or Inhibitors of miR-21; also: nearly all actives have a fitted effect of over 55% in size
Conditions: HeLa miR-21-FLuc reporter, luciferase luminescence, 48 h; actives lower the signal
Outline: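 HeLa cells endogenously expressing miR-21, stably carrying CMV-driven firefly luciferase with a downstream miR-21 binding site, 2000 cells/well. Titrations up to approximately 40 uM, 48 hours; luciferase luminescence read.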
Potency is read from the fitted curve at half-maximal effect.

Potency, active:
CCC(=O)NC(=S)Nc1ccc(-c2nc3ccccc3s2)cc1 0.293 µM
CCOc1ccc(C2=NC(c3ccc(OC)cc3)=Nc3ccc(Cl)cc3N2)cc1 18.5 µM
CCOC(=O)c1sc2nc(-c3cccnc3)ccc2c1N 0.369 µM
O=C1NC(=S)N/C1=C/c1cccc2ccccc12 14.7 µM
CC(=O)Nc1cc2nn(-c3ccccc3)nc2cc1Cl 0.464 µM
C/C(=N\Nc1nncc2ccccc12)c1ccc(C(C)(C)C)cc1 7.36 µM
Cc1nc(NC(=O)/C=C/c2ccccc2)sc1C(=O)N(C)C 13.1 µM
O=C(NC(=S)NC1CCCCCC1)c1cncc(Br)c1 9.27 µM
COc1ccccc1N1CCN(C(=O)c2nc(-c3ccc(C)cc3)n3c2CCCCC3)CC1 1.47 µM
Cc1cc(=O)oc2cc(NC(=O)c3ccccc3Cl)ccc12 3.69 µM
N/C(Cc1ccc([N+](=O)[O-])cc1)=N\OC(=O)c1ccccc1F 16.5 µM
COc1cccc(C(=O)Nc2nnc(-c3ccccc3)s2)c1 0.826 µM
CCc1ccc2oc(C(=O)Nc3nonc3CC)c(C)c2c1 2.93 µM
Cc1cc(C(=O)CN2C(=O)NC3(CCCCC3C)C2=O)c(C)n1Cc1cccs1 (configuration not stated) 5.21 µM
Brc1ccc(-c2ncc3ccccn23)cc1 7.36 µM
CC(=O)c1ccc2c(c1)Cc1cc(C(C)=O)ccc1-2 1.85 µM
COc1cc(OC)c(NC(=O)CCCn2nc(C)c3sc4ccccc4c3c2=O)cc1Cl 11.7 µM
Clc1ccc(N/N=C/c2ccncc2)cc1Cl 8.26 µM
Cc1ccc(NC(=O)/C=C2\NC(=O)CS2)cc1 16.5 µM
Clc1cccc(Cl)c1C1=NOC(c2nnc(-c3ccccc3)o2)C1 (configuration not stated) 13.1 µM
COc1ccc(C(=O)CCNc2cccc(Cl)c2)cc1 7.36 µM
COc1ccccc1C(=O)N/N=C/c1cnc2ccccc2n1 11.7 µM
O=C(Nc1ccc(N2CCCC2)cc1)c1cccc(Cl)c1 0.329 µM
CN(c1cc(=O)n2ccccc2n1)C1CCCCC1 13.1 µM
COc1cccc(NCCC(=O)c2cccc([N+](=O)[O-])c2)c1 13.1 µM
Cc1cc(N2CCN(C)CC2)nc2ccc(NC(=O)Nc3ccccc3)cc12 7.36 µM
Cc1ccc(NC(=O)NCc2c(C)nn(C)c2C)cc1Cl 5.21 µM
Clc1cc2nc(-c3cccnc3Cl)[nH]c2cc1Cl 1.04 µM
CC(C)c1cc(C(N)=O)c(NC(=O)c2cccc(COc3ccc(Cl)cc3)c2)s1 0.585 µM
Fc1ccc2nc(Nc3nc4cc5c(cc4s3)OCO5)sc2c1 1.65 µM
COc1ccc(-c2cc(=NC(CC(C)C)C(=O)O)c3cc(C)ccc3o2)cc1 (configuration not stated) 0.369 µM
CCOc1ccc(NC(=O)NC2CCCCCCC2)cc1 2.93 µM
CSc1ncccc1C(=O)OCC(=O)c1cc(C)n(CC2CCCO2)c1C (configuration not stated) 0.464 µM
CCCc1cc(C(=O)Nc2ccc(CC)cc2)no1 5.21 µM
Cc1nn(C)cc1/C=C/C(=O)c1cccs1 13.1 µM
Cc1cc(/C(N)=N/OC(=O)c2ccc(Cl)cc2)no1 1.47 µM
O=C(CSc1nnc2sc3ccccc3n12)c1ccco1 16.5 µM
CCCCOC(=O)Oc1ccc2c(=O)c(Oc3cccc(C)c3)coc2c1 18.5 µM
Cc1ccc(NC(=S)c2ccccc2)cc1 4.14 µM
Cc1ccc(NC(=O)Nc2ccc3c(c2)OCO3)nc1 2.33 µM
O=C(O)c1cnn(-c2nc(-c3ccc(Cl)cc3)cs2)c1C(F)(F)F 13.1 µM
c1csc(-c2nc3ccccc3s2)c1 5.85 µM
CC(=O)Nc1nnc(COc2ccc(Cl)cc2)s1 3.29 µM
CCCc1cc(C(=O)Nc2cc(Cl)ccc2O)no1 2.07 µM
COc1cccc(C(=O)Nc2ccc3c(c2)C(=O)c2ccccc2C3=O)c1 2.93 µM
CC(C)(C)c1ccc(/C=N/NC(=O)C2CCCC2)cc1 16.5 µM
N/C(=N\OC(=O)Cc1ccc(Cl)cc1)c1ccccn1 13.1 µM
COc1ccc(/C=C2\Cc3ccccc3C2=O)cc1OC 14.7 µM
CCc1c(C)sc(NC(=O)c2ccco2)c1C#N 11.7 µM
COc1ccc(-c2cc(=Nc3ccc(C(=O)O)cc3)c3cc(C)ccc3o2)cc1 2.07 µM
C/C(=N\Nc1ccc(C)c(Cl)c1)c1cccnc1 13.1 µM
C/C(=N\NC(=O)c1sccc1C)c1cccnc1 4.14 µM
O=C(O)c1cc(N/N=C/c2cccnc2)ccc1Cl 14.7 µM
CC(=O)c1cnc2cc(-c3ccc(C)cc3)nn2c1C 1.04 µM
CCN(C(=O)c1cc2c(=O)n3ccccc3nc2n1C)C1CCCCC1 11.7 µM
COc1ccc(-c2nnc3c4ccccc4c(C)nn23)cc1 8.26 µM
O=C(O)c1cccc(N/N=C/c2cccnc2)c1 2.93 µM
Cc1cc(C)n(-c2nnc(NC34CC5CC(CC(C5)C3)C4)nn2)n1 5.21 µM
O=C(CCCn1c(=O)c2cccn2c2ccccc21)NCCc1ccc(Cl)cc1 1.47 µM
Cc1cc2c([nH]c3ccccc32)c2c1OC(C)(C)C=C2 3.69 µM
CC(=O)Nc1nc2ccc(NC(=O)c3ccco3)cc2s1 10.4 µM
C=CCn1c2ccccc2c(=O)c2cc(C#CC3(O)CCCCC3)ccc21 0.414 µM
COc1ccc(-c2nc3ccc(NS(C)(=O)=O)cc3o2)cc1 1.17 µM
CCOC(=O)c1oc2ccc(/C=N/O)c(Cl)c2c1C 8.26 µM
O=C(NNc1nc2ccccc2s1)Nc1ccccc1 4.65 µM
COc1ccccc1C(=O)N/N=C/c1ccc2c(c1)OCO2 3.29 µM
CCOC(=O)c1sc2nc(-c3ccccc3)ccc2c1N 0.0927 µM
C/C(=N\Nc1nc2ccccc2s1)c1ccc2c(c1)OCO2 10.4 µM
COc1ccccc1C(=O)COC(=O)c1ccc(N(C)C)cc1 3.29 µM
COc1ccc(NC(=S)N/C(=N/CS(=O)(=O)c2ccccc2)c2ccccc2)cc1 5.21 µM
Cc1ccc(CONC(=O)c2ccccc2)cc1 18.5 µM
Cc1cccc(NC(=O)c2sc3nc(N)c(C#N)cc3c2N)c1 4.14 µM
Cc1cc2cc3c(N)[nH]nc3nc2cc1C 14.7 µM
COc1ccc(NC(=S)N2CCC(c3ccccc3)C2)cc1 (configuration not stated) 1.65 µM
COc1ccc(CNc2nc(-c3ccccc3)nn2C(=O)c2ccc([N+](=O)[O-])cc2)cc1 14.7 µM
Nc1cc(N)nc(SCCOc2ccccc2F)n1 14.7 µM
Cc1ccccc1-c1nnc(-c2cccs2)o1 6.56 µM
CC1CN(C(=O)N2CCC(C(=O)NCc3cccs3)CC2)c2ccccc2O1 (configuration not stated) 1.47 µM
CN(C)c1ccc(CNc2nc(-c3ccco3)nn2S(C)(=O)=O)cc1 7.36 µM
CC(C)C1COC(c2cccc3ccccc23)=N1 (configuration not stated) 6.56 µM
O=C(N/N=C/c1ccc(Br)s1)c1ccco1 14.7 µM
Cc1c(-c2ccc(Br)cc2)nc2ccccn12 1.47 µM
CCOc1ccccc1CNC(=O)c1cccc(NC(=O)c2nsc3ccccc23)c1 3.29 µM
COc1cc(SC)ccc1C(=O)NCCOc1ccc(F)cc1 7.36 µM
CC(=O)c1sc(Nc2nc3cc4c(cc3s2)OCO4)nc1C 1.85 µM
CCC(N=c1cc(-c2ccc(OC)cc2)oc2ccc(C)cc12)C(=O)O (configuration not stated) 0.293 µM
CCCc1cc(C(=O)Nc2cccc(Cl)c2C)no1 6.56 µM
COc1ccc(NC(=S)N2CCc3ccccc32)cc1OC 16.5 µM
CC1CCCN(C(=O)c2cc3c(=O)n4ccccc4nc3s2)C1 (configuration not stated) 14.7 µM
Cc1ccc(OCc2cn3cccnc3n2)cc1 2.07 µM
Cn1c(C(=O)NCC2CCCO2)cc2oc3ccccc3c21 (configuration not stated) 2.07 µM
Cc1cccc(NC(=O)c2cc3ccccc3oc2=O)c1 0.329 µM
COc1ccc(NC(=O)CSc2nc(SC)ns2)c(OC)c1 2.07 µM
COc1cccc(C(=O)Nc2ccc3c(C)cc(=O)oc3c2)c1 0.329 µM
O=C(NCCc1c[nH]c2ccccc12)c1cnc2sccn2c1=O 3.29 µM
Nc1ccc(SCc2nc3cccc4c3n2CCC4)cc1 14.7 µM
CCCSc1nsc(NC(=O)CC)n1 0.521 µM
Cc1cc(C(=O)COC(=O)c2ccco2)c(C)n1Cc1ccco1 4.65 µM
COc1ncccc1-c1nnn(-c2ccc(C)cc2)n1 1.47 µM
Cc1nn(Cc2c(F)c(F)c(F)c(F)c2F)c(C)c1NC(=O)c1cccc(COc2ccc(Cl)cc2)c1 7.36 µM
Cc1ccc2nc(-c3ccc(NC(=S)NC(=O)C(C)C)cc3)sc2c1 0.927 µM
O=C(Nc1ccn(-c2ccccc2)n1)c1ccccc1Br 13.1 µM
CCOc1ncccc1C(=O)OCC(=O)c1cc(C)n(Cc2ccco2)c1C 2.07 µM
O=S(=O)(Nc1cccc(-c2ccc(N3CCCCCC3)nn2)c1)c1cccc(F)c1 9.27 µM
Cc1ccc(-n2nnc(-c3cccnc3Cl)n2)cc1 0.521 µM
COc1ccc(C(=O)Nc2nc3ccccc3[nH]2)cc1OC 1.85 µM
COC(=O)/C(=C/c1cccc([N+](=O)[O-])c1)NC(=O)c1ccc(OC)cc1 5.21 µM
